Screening results deposited in PubChem BioAssay by National Center for Advancing Translational Sciences (NCATS).
Rows were chosen to be rich in hits. Some 19% of all compounds tested hit in one or more screens of this group.
ELG1 repair inh – qHTS screen for small molecules that inhibit ELG1-dependent DNA repair in human embryonic kidney (HEK293T) cells expressing luciferase-tagged ELG1; HEK293T ELG1-luciferase reporter, luminescence, 16 h; DNA damage induced by 5-fluorouridine; Potency, µM (titrated, usually from 46.1 µM), for the others: top-dose activity change, negative = inhibition, usual class: inhibitors; 330,000 compounds, 2.3% hits; note: potency is the fitted concentration of half-maximal effect; nearly all actives have a fitted effect of over 55% in size
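Quantitative HTS, concentration-response format. 2,000 cells/well co-treated with 5-fluorouridine and compound, 16 hr in 5% CO2 at 37 °C; ONE-Glo luminescence read after 30 min.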
IL1B secr inh – qHTS for Inhibitors of Inflammasome Signaling: IL-1-beta AlphaLISA Primary Screen. THP-1 LPS/ATP IL-1B secretion, AlphaLISA, 16 h; stronger effect = lower value. 360,000 compounds, 4.7% hits. activity change, % at 57.5 µM. AID 743279, 2014; in the data active = activity change below about -50%; inconclusive = mostly about -30% to -49%
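THP-1 cells pretreated 1 hr with compounds (up to 57.5 uM final), then stimulated with LPS (250 ng/mL final) plus ATP (1.25 mM final); secreted IL-1B measured by AlphaLISA after 16 hr, decreased signal indicating inhibition.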
HT1080 IDH1KD tx – qHTS for induction of synthetic lethality in tumor cells producing 2HG: qHTS for the HT-1080-IDH1KD cell line; HT-1080 IDH1 knockdown viability, ATP luminescence, 48 h; Potency, µM (series often up to 46.1 µM), for the others: at the top dose activity, negative = toxicity, hits mostly cytotoxic; 360,000 compounds, 2% hits;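 note: potency is the fitted concentration of half-maximal effect; 0% = DMSO wells and -100% = cell-free medium wells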
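HT-1080-IDH1KD cells (IDH1 knocked down), 750/well in RPMI with 5% FBS, treated with compound 48 h at 37 degrees C. Viability by CellTiter-Glo luminescence, normalised to DMSO and no-cell wells; concentration-response curves classed.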
TDP1 cell noCPT – qHTS for Inhibitors of human tyrosyl-DNA phosphodiesterase 1 (TDP1): qHTS in cells in absence of CPT. Potency, µM (highest dose often 46.2 µM), for inactives: at the top dose activity change, negative = growth inhibition, hits mostly inhibitors. DT40 Tdp1-/- hTDP1 cells, no CPT, ATP luminescence, 48 h. AID 686978, 2013. 420,000 compounds, 15% hits; note: potency is the fitted concentration of half-maximal effect; nearly all actives have a fitted effect of over 55% in size
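Cells were dispensed at 400 per well, compounds added by pin tool, plates incubated ≥48 hr at 37 °C, then CellTiter-Glo added for 30 min at room temperature before luminescence reading. Line: DT40 Tdp1-/- complemented with hTDP1; camptothecin omitted.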
DT40 TDP1 CPT – qHTS for Inhibitors of human tyrosyl-DNA phosphodiesterase 1 (TDP1): qHTS in cells in presence of CPT; chicken DT40 Tdp1-/-;hTDP1 cells + 20 nM CPT, ATP luminescence, 48 h; Potency, µM (series often up to 46.2 µM), without a hit: at the highest dose activity change, negative = growth inhibition, actives largely listed as inhibitors; 420,000 compounds, 12% hits; AID 686979, 2013; note: potency is the fitted concentration of half-maximal effect; nearly all actives have a fitted effect of over 55% in size
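Cell growth measured by CellTiter-Glo luminescence after a minimum 48 h, 37 C compound exposure with 20 nM CPT in Tdp1-knockout DT40 cells stably expressing hTDP1, seeded 400/well; qHTS titration format.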
HT1080-NT tox – qHTS for induction of synthetic lethality in tumor cells producing 2HG: qHTS for the HT-1080-NT fibrosarcoma cell line; HT-1080-NT fibrosarcoma viability, CellTiter-Glo ATP luminescence, 48 h; Potency, µM (series often up to 46.1 µM), inactives show at the highest dose activity, negative = less viability, hits mostly cytotoxic; 360,000 compounds, 1.6% hits; AID 686970, 2013;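 note: NT is the 2HG producing partner of a matched IDH1 knockdown line; potency is the fitted concentration of half-maximal effect; 0% = DMSO-treated cells and -100% = media-only wells without cells; nearly all actives have a fitted effect of over 55% in size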
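HT-1080-NT fibrosarcoma cells (2HG-overproducing), 750 cells/well in RPMI with 5% FBS, dosed after 2 h and incubated 48 h at 37C. CellTiter-Glo luminescence normalized to DMSO and no-cell wells; concentration-response curves fitted and classed.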
Starred values were filed as active, the others as inactive; ? = inconclusive; / = no result given; ! = not confirmed by another sample. Unless noted, calls come from the whole dose curve; as a rule, active = well fitted curve in the direction sought with a large enough effect; inconclusive = small, poorly fitted or top-dose-only effect, or another doubt; inactive = no such curve, though single readings can be large; an effect the other way counts as inactive or inconclusive. Unless noted, % is set by controls: 0 for no effect and ±100 for the full control effect.

SMILES	ELG1 repair inh	IL1B secr inh	HT1080 IDH1KD tx	TDP1 cell noCPT	DT40 TDP1 CPT	HT1080-NT tox
Cc1cccc(N2CCN(c3ccc4cc(S(=O)(=O)N5CCCCC5)ccc4n3)CC2C)c1 (centres undefined)	-4%	42	9%	16µM*	12µM*	0%
O=C1C=C(C#Cc2ccc(Oc3ccccc3)cc2)C[C@@H](c2ccc(F)cc2)C1	/	-80*	?	12µM*	16µM*	?
CN(C)c1nc(N)nc2c1ncn2C1OC(CO)CC1O (centres undefined)	/	-28	2%	?	?	1%
Nc1nc(=S)c2ncn(C3OC(CO)CC3O)c2[nH]1 (centres undefined)	/	49	?	12µM*	-18%	-19%
CN1CCN(c2ccccc2NC(=O)c2ccc(-c3ccccc3)cc2)CC1	?	-59*	?	16µM*	?	?
O=C(/C=C/c1ccco1)NC(=S)Nc1cccc(C(=O)O)c1	?	7	1%	2%	-25%	-3%
O=C(NCc1ccco1)C12CN(Cc3ccccc3)CC1C(c1ccc([N+](=O)[O-])cc1)=NO2 (centres undefined)	-21%	-29	-5%	?	16µM*	-13%
CCc1ccc(C2CC(c3ccc(Cl)cc3)=NNC2=O)cc1 (centres undefined)	-1%	-52*	-1%	?	?	6%
COc1ccc(N/C(N)=N/c2nc(C)cc(C)n2)cc1	/	82	2%	?	-21%	3%
NS(=O)(=O)c1ccc(CCNCc2ccccc2OCc2ccc(F)cc2)cc1	12µM*	-90*	?	21µM*	?	?
COC(/C(=N/O)c1ccc(Cl)cc1)c1ccccc1 (centres undefined)	?	-15	?	23µM*	?	?
CCCCN(C(C)=O)c1c(CC)nc2ccc(C(=O)NCCc3ccccn3)cn12	/	0	18%	-16%	-8%	18%
CN(C)c1ccc(-c2ccnc3c2CC(C)(C(=O)NCC2CCOCC2)O3)cc1 (centres undefined)	/	0	-4%	13µM*	16µM*	-21%
O=S(=O)(Nc1ccc2c(c1)OCCO2)c1c(F)cccc1F	6%	13	4%	-114%	-93%	13%
NC(Cc1ccc(C(F)(F)F)cc1)c1csc(Nc2ncccn2)n1 (centres undefined)	/	-53*	?	9.2µM*	9.2µM*	?
COc1ccc(N2C(N)=NC(N)=NC2(C)C)cc1	28%	0	8.2µM*	0.33µM*	?	9.2µM*
Cc1ccc(NC(=O)C(Cc2ccccc2)NC(=O)OCc2ccccc2)cc1C (centres undefined)	-17%	14	-5%	23µM*	?	-12%
COc1cc(NC(=O)c2cccc(C)c2)ccc1NC(=O)c1cc2ccccc2o1	19%	21	-14%	3.7µM*	?	-5%
CSC(SC)=C(C(C)=O)C(=O)c1ccc(C)cc1	?	-50*	-1%	?	-2%	-1%
CCCCCCCCN1C(=O)[C@H](CC(=O)NCc2ccccc2)C[C@@]2(C(=O)OC)CC(C)(C)CC=C12	/	-26	?	5.2µM*	3.7µM*	?
COc1ccc(CCC(=O)NCCS(=O)(=O)N2CCN(c3ccccc3F)CC2)cc1	?	1	-7%	?	?	1%
O=C(CN1CCN(c2ccccc2F)CC1)NCc1ccc(Cl)cc1	1%	10	-18%	-27%	-28%	-9%
COc1ccc(-c2nc(N3CCCCCC3)sc2C(=O)c2ccccc2)cc1	?	-6	-21%	23µM*	?	-23%
CCOC(=O)C1CCN(S(=O)(=O)c2ccc(OC)c(Cl)c2)CC1	-9%	0	-13%	1%	15%	-3%
O=C(c1ccc(Br)cc1)c1sc(N2CCOCC2)nc1-c1ccccc1	?	-4	-23%	21µM*	?	-20%
SMILES	ELG1 repair inh	IL1B secr inh	HT1080 IDH1KD tx	TDP1 cell noCPT	DT40 TDP1 CPT	HT1080-NT tox
COc1cccc(-n2cc(CNCc3c(C(=O)N(C)C)nc4ccc(Cl)cn34)cn2)c1	?	-3	5%	15µM*	?	-7%
NC(=O)C1CCN(CCS(=O)(=O)c2ccc(Cl)cc2)CC1	11%	-29	-9%	?	-12%	-1%
CCOc1ccccc1N1CC(C(=O)N2CCOCC2)CC1=O (centres undefined)	7%	26	-12%	3%	10%	0%
Cc1occc1C(=O)n1nnc2ccccc21	/	-9	0%	21µM*	?	-4%
CCn1c(C)[n+](Cc2ccccc2)c2ccc(C(=O)OC)cc21	-29%	-12	-3%	-25%	2%	-1%
CC(=O)NC(c1ccc(F)c(F)c1)c1nc(-c2ccc3c(c2)OCO3)cs1 (centres undefined)	/	-20	9%	?	?	-3%
CCCCCCSc1cc(-c2nc3cnccn3c2NCc2ccccc2)ccc1OC	?	0	0%	?	?	-13%
O=C1c2ccccc2C(=O)C1c1ccncc1	?	-21	-2%	23µM*	?	-5%
Cc1cccc(Nc2c3c(nc4ccccc24)CCC3)c1	21µM*	/	21µM*	18µM*	15µM*	15µM*
CCOC(=O)C1=C(C)NC(SCC(=O)OC)=C(C#N)C1c1ccc(C(=O)OC)cc1 (centres undefined)	-3%	5	-2%	23µM*!	?	2%
COc1ccc(C(=O)NC(=S)NCc2cccnc2)cc1OC	8%	11	-14%	?	-21%	-7%
CSc1ccc(C(O)c2ncc(-c3cccc(F)c3)[nH]2)cc1 (centres undefined)	/	0	-13%	?	15µM*	4%
CC1(Oc2cccc(C#N)c2)CCN(Cc2ccccc2OC(F)F)C1 (centres undefined)	/	-19	8%	?	?	-26%
COc1cc(OC)cc(-c2cc(N)n(S(=O)(=O)Cc3ccccc3)n2)c1	?	-15	-6%	18µM*	?	4%
Cc1ccc(-c2cc(-c3ccccc3Cl)[nH]n2)c(O)c1	?	1	11µM*	?	?	?
Cc1cnc(C(=O)OC(C)C(=O)NC2CCCc3ccccc32)cn1 (centres undefined)	0%	11	9%	-4%	24%	4%
